Source: PubChem
a7 integrin act – integrin-mediated muscular dystrophy alleviation activation; alpha7betagal myoblasts, beta-gal FDG fluorescence, 48 h; Potency, µM (top dose mostly 38.3 µM), without a hit: at the highest dose activation, hits mostly activators; AID 624291; 350,000 compounds, 0.064% hits;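 note: potency is the fitted concentration of half-maximal effect; 100% = response of the positive control SU9516; nearly all actives have a fitted effect of over 60% in size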
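alpha7betagal+/- myoblasts (passage 13, 250/well) treated 48 h at 37C with compounds at 1:260 dilution of DMSO stock. Lysed, then beta-galactosidase activity read as FDG fluorescence (ex 480/em 540) after 30 min, with pre-read for autofluorescence.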
Giardia killer – kills Giardia lamblia; Giardia lamblia trophozoite viability; activity change, % at 7.66 µM, hits read low; 340,000 compounds, 0.15% hits; AID 540267; in the data active = activity change below about -80%; inconclusive = between about -30% and that limit;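 note: parasites exposed to compound for two days anaerobically before the ATP read; % is set by controls: 0 for no effect and ±100 for the full control effect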
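Each well holds 100 Giardia trophozoites and compound. After two days (48 hrs) at 37 deg C in anaerobic conditions, ATP is quantified by luminescence.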
RORgamma inh – blocks mouse ROR gamma transcriptional activity | P51450 | Drosophila S2 Gal4-RORgamma UAS-luciferase reporter, 20 h | Potency, µM (doses to about 53.6 µM), without a hit: top-dose activity change, negative = inhibition, actives largely listed as inhibitors | 310,000 compounds, 5.4% hits; note: potency is the fitted concentration of half-maximal effect; % is set by controls: 0 for no effect and ±100 for the full control effect; nearly all actives have a fitted effect of over 60% in size
Target sequence (P51450 whole entry, looked up, the tested form may be a part): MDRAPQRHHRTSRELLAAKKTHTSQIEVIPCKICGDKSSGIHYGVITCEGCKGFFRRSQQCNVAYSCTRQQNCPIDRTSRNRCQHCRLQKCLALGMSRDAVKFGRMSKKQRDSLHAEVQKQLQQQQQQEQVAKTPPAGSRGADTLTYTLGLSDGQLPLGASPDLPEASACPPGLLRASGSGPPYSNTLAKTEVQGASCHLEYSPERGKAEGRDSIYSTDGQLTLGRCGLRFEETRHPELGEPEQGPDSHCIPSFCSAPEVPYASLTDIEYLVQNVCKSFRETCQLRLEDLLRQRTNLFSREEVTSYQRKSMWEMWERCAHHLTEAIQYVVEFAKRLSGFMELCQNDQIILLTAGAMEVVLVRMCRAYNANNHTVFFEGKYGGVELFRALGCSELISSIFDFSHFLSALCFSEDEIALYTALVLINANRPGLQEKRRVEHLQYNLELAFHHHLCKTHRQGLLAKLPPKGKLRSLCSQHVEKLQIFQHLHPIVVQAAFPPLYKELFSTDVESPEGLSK
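Stably transfected Drosophila Schneider cells are the test system, with ROR gamma fused to Gal4 and luciferase under UAS control; luminescence is read after 20 hr of 700 uM copper sulfate induction at ambient temperature.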
Gal4-VP16 FLuc – counter-screen for ROR gamma inhibitors: Gal4-VP16 reporter. Drosophila S2 Gal4-VP16 UAS-luciferase, luminescence, 20 h. Potency, µM (highest dose often 53.6 µM), without a hit: at the highest dose activity, negative = inhibition, hits mostly inhibitors. 310,000 compounds, 3.5% hits. AID 2546;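 note: Gal4-VP16 expression switched on by copper sulfate through the metallothionein promoter; potency is the fitted concentration of half-maximal effect; % is set by controls: 0 for no effect and ±100 for the full control effect; nearly all actives have a fitted effect of over 50% in size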
ERG-DNA inh – ERG Ets/DNA interaction inhibition; P11308; fluorescence polarization, His-ERG Ets domain / labelled DNA; Potency, µM (doses to about 76.9 µM), for inactives: at the highest dose FP activity, negative = inhibition, hits mostly inhibitors; 370,000 compounds, 0.028% hits; active = well fitted inhibition curve with a large enough effect in the polarisation, with a control signal flat; inconclusive = small, poorly fitted or top-dose-only effect, or effect the other way, or a change in a side signal; inactive = no such curve, though single readings can be large or run the other way; the % refers to the polarisation;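 note: polarization taken with two DNA probes labelled with fluorescein and Texas red; potency is the fitted concentration of half-maximal effect; % of control where 0% means no effect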
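His-tagged ERG Ets domain (1 uM in the protein solution; 300mM KCl, 50mM Tris-HCl, 1mM EDTA, 1mM DTT, pH 7.5) received compound, then a probe mix of 5 nM fluorescein-DNA and 100nM Texas-615-DNA. Fluorescence polarization was read for both dyes.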
An asterisk follows results filed as active; [ ] = dose if it differs, or a comment. Shown is part of a subset that was picked to be rich in hits. Unless noted, calls come from the whole dose curve; as a rule, active = well fitted curve in the direction sought with a large enough effect; inconclusive = small, poorly fitted or top-dose-only effect, or another doubt; inactive = no such curve, though single readings can be large; an effect the other way counts as inactive or inconclusive.

Screening Cc1ccc(N2C(=O)NC(=O)/C(=C/C=C/c3ccco3)C2=O)cc1 returned a7 integrin act -49%, Giardia killer 1, RORgamma inh 13µM*, Gal4-VP16 FLuc 10µM* and ERG-DNA inh inconclusive.
C(=NC1CCCCC1)=NC1CCCCC1 was read as RORgamma inh inconclusive and Gal4-VP16 FLuc 2.2µM*.
c1ccc2sc(C3(N4CCCCC4)CCCCC3)cc2c1 was read as RORgamma inh -12% and Gal4-VP16 FLuc 6%.
Cc1cccc(CCNCc2cc3cc(C)cc(C)c3[nH]c2=O)c1 was read as a7 integrin act -27%, Giardia killer -11, RORgamma inh -24%, Gal4-VP16 FLuc -14% and ERG-DNA inh 4%.
For CC[C@H]1CN2CCc3cc(OC)c(OC)cc3[C@H]2C[C@@H]1C[C@@H]1NCCc2cc(OC)c(OC)cc21 the results were RORgamma inh 0.79µM* and Gal4-VP16 FLuc 2.5µM*.
Cc1ccc(C(C)C)c(OCCn2c(=O)oc3ccccc32)c1 was read as a7 integrin act -42%, Giardia killer 36, RORgamma inh 10µM*, Gal4-VP16 FLuc inconclusive and ERG-DNA inh 3%.
Screening O=c1n(Cl)c(=O)n(Cl)c(=O)n1Cl returned RORgamma inh -17%[10 µM] and Gal4-VP16 FLuc -3%.
Screening COc1ccc(CN2C(=O)NC(=O)/C(=C/c3ccc(OC)c(OC)c3OC)C2=O)cc1 returned a7 integrin act -15%, Giardia killer 20, RORgamma inh -41%, Gal4-VP16 FLuc 1.3µM* and ERG-DNA inh -5%.
CCN1CCN(S(=O)(=O)c2ccc(Cl)c(C(=O)N(CC)CC(=O)Nc3ccc(OC)cc3)c2)CC1 was read as a7 integrin act -3%, Giardia killer 7, RORgamma inh 5.6µM*, Gal4-VP16 FLuc -14% and ERG-DNA inh 0%.
`ClC1=C(Cl)C(Cl)(Cl)C(Cl)=C1Cl` gave RORgamma inh 18µM* and Gal4-VP16 FLuc inconclusive.
`C[C@H]1CC[C@@H]2[C@@H](C)[C@H]3C(C[C@H]4C5CC[C@H]6C[C@@H](O)CC[C@]6(C)C5CC[C@]34C)N2C1` (some centres not stated) gave Giardia killer 12, RORgamma inh -15% and Gal4-VP16 FLuc 0%.
`CCC(C)n1c(O)c(C=NCCc2ccccc2)c(=O)[nH]c1=S` (configuration not stated) gave a7 integrin act 24%, Giardia killer 8, RORgamma inh 10µM*, Gal4-VP16 FLuc inconclusive and ERG-DNA inh 8%.
Cn1cnc([N+](=O)[O-])c1Sc1ccc([N+](=O)[O-])cc1 was read as a7 integrin act 0%, Giardia killer -20, RORgamma inh 11µM*, Gal4-VP16 FLuc inconclusive and ERG-DNA inh -7%.
C[C@H]1[C@@H](O)[C@@H](C)/C=C\C=CCC\C=C/C=C\C=C/C=C[C@@H](O[C@H]2O[C@@H](C)[C@@H](O)[C@@H](N)[C@@H]2O)C[C@@H]2O[C@@](O)(C[C@@H](O)[C@H]2C(=O)O)C[C@@H](O)[C@@H](O)CC[C@@H](O)C[C@@H](O)C[C@@H](O)CC(=O)O[C@H]1C was read as RORgamma inh 2%[16.9 µM] and Gal4-VP16 FLuc -2%[17 µM].
For CSSC the results were RORgamma inh 10% and Gal4-VP16 FLuc -1%.
For C=C1C(=O)O[C@@H]2C[C@@H](C)[C@H]3C=CC(=O)[C@]3(O)C[C@@H]12 the results were a7 integrin act -9%, Giardia killer 7, RORgamma inh 7.1µM*, Gal4-VP16 FLuc inconclusive and ERG-DNA inh -4%.
Screening Cl/C=C/Cl returned RORgamma inh -2% and Gal4-VP16 FLuc -26%.
For CCOC(=O)C(SP(=S)(OC)OC)c1ccccc1 (configuration not stated) the results were RORgamma inh 13µM* and Gal4-VP16 FLuc inconclusive.
`C/C=C(\C)C(=O)OC1C(C)=C2C(C1OC(=O)CCCCC)C(C)(OC(C)=O)CC(OC(=O)CCC)C1(O)C2OC(=O)C1(C)O` (configuration not stated) gave RORgamma inh inconclusive and Gal4-VP16 FLuc 18µM*.
`Cc1cc(C)cc(N2C(=O)NC(=O)/C(=C\C=C\c3ccco3)C2=O)c1` gave a7 integrin act -55%, Giardia killer -4, RORgamma inh 3.2µM* and Gal4-VP16 FLuc 10µM*.
Screening O=C(CCN1CCN(c2ccccc2)CC1)c1ccc(Br)cc1 returned a7 integrin act inconclusive, Giardia killer -6, RORgamma inh 35µM*, Gal4-VP16 FLuc inconclusive and ERG-DNA inh -2%.
`CC(C)CNP(=S)(c1ccccc1)C(C)(C)C` (configuration not stated) gave a7 integrin act inconclusive, Giardia killer 16, RORgamma inh 7.9µM*, Gal4-VP16 FLuc inconclusive and ERG-DNA inh 6%.
Screening COC(=O)NC(=S)Nc1ccccc1NC(=S)NC(=O)OC returned Giardia killer -3, RORgamma inh inconclusive, Gal4-VP16 FLuc 0% and ERG-DNA inh -12%.
For CCCC(C)C1(CC)C(=O)NC(=S)NC1=O (configuration not stated) the results were RORgamma inh -10% and Gal4-VP16 FLuc -6%.
For CC(C)(C)c1cc(C=C(C#N)C#N)cc(C(C)(C)C)c1O the results were Giardia killer -6 and ERG-DNA inh 7%.
For C=C(C)[C@]12C[C@@H](C)[C@@]34OC(Cc5ccccc5)(O[C@@H]1[C@@H]3C=C(COC(=O)Cc1cc(OC)c(O)cc1I)C[C@]1(O)C(=O)C(C)=C[C@@H]41)O2 the results were RORgamma inh 8% and Gal4-VP16 FLuc inconclusive.
`CN(C)P(=NC(=S)c1cccn1C)(N(C)C)N(C)C` gave a7 integrin act -42%, Giardia killer 9, RORgamma inh 7.9µM*, Gal4-VP16 FLuc 16µM* and ERG-DNA inh -11%.
`Cc1ccc(C)c(-n2c(C)nc3ccccc3c2=O)c1` gave a7 integrin act 19%, Giardia killer 5, RORgamma inh 24%, Gal4-VP16 FLuc -9% and ERG-DNA inh 3%.
For COc1cc2c(cc1OC)[C@@H]1C(=O)c3ccc(OC)c(CC=C(C)C)c3OC1CO2 (some centres not stated) the results were RORgamma inh 7.9µM* and Gal4-VP16 FLuc 1.4µM*.
Screening CCCCCC[C@H]1C(=O)O[C@H](C)[C@H](NC(=O)c2cccc(NC=O)c2O)C(=O)O[C@@H](C)[C@H]1OC(=O)CC(C)C returned RORgamma inh inconclusive and Gal4-VP16 FLuc -94%[17 µM].
c1nc[nH]n1 was read as RORgamma inh 13% and Gal4-VP16 FLuc -5%.
For Cc1cccc(CN2CCCC(C(=O)c3ccc(C(F)(F)F)cc3)C2)n1 (configuration not stated) the results were a7 integrin act -3%, Giardia killer -16, RORgamma inh 2.8µM*, Gal4-VP16 FLuc 7.9µM* and ERG-DNA inh 1%.
Screening O=C(O)CBr returned RORgamma inh -1% and Gal4-VP16 FLuc 6%.
